{"source": "the supplement of paper PMC8728848", "binders": {"B1": {"name": "Epa3to1 (Candida glabrata) (protein)", "chain": "MGSSHHHHHHSSGLVPRGSHMKRELSSQNPFGYPIGCSPQDVAIIPGLTMELYSYPIVSGTPPNCYDASYVDPEYPRTGYLKRKMVGKSTGVTGNLNYKYSVEKACMVKYGNLPAGYNYNEPLTVSNFTMILYGYFKAQTTGLHTFFVNADDLLYINFGAGNAFDCCKREDSKTKLGEYVAYDIWHVDSSKNKVSLFLEKDLYYPIRMFFNNREYDSSLDLSFSVNGATDQISDFSGYLYSVPDQPDTCPAHIGYDTTCR"}}, "test_in_all_cases": "glycan array binding signal (z-score within array); higher = stronger binding", "conditions_in_all_cases": "glycan notation: IUPAC condensed, linker removed", "key": {"[1]": {"biological_target": "Fuc(a1-2)Gal(b1-3)GalNAc(b1-3)Gal(a1-4)Gal(b1-4)Glc", "in_short": "(§1)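 Glycan array data came from 3228 arrays in the Consortium for Functional Glycomics database, and only arrays with an available protein sequence were kept. Glycan names were put into IUPAC-condensed notation, and columns mapping to the same glycan were averaged. The binding signal is a within-array Z-score, averaged across arrays of one protein sequence run at different concentrations or buffers and across linkers. A negative Z-score can be read as non-binding.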"}, "[2]": {"biological_target": "Fuc(a1-2)Gal(b1-3)[Fuc(a1-4)]GlcNAc(b1-2)Man(a1-3)[Fuc(a1-2)Gal(b1-3)[Fuc(a1-4)]GlcNAc(b1-2)Man(a1-6)]Man(b1-4)GlcNAc(b1-4)[Fuc(a1-6)]GlcNAc(b1-4)[Fuc(a1-6)]GlcNAc", "in_short": "as §1"}, "[3]": {"biological_target": "Fuc(a1-2)[Gal(a1-3)]Gal(b1-3)GlcNAc(b1-3)GalNAc", "in_short": "as §1"}, "[4]": {"biological_target": "Fuc(a1-2)[Gal(a1-3)]Gal(b1-4)GlcNAc(b1-6)GalNAc", "in_short": "as §1"}, "[5]": {"biological_target": "Fuc(a1-2)[GalNAc(a1-3)]Gal(b1-3)GlcNAc", "in_short": "as §1"}, "[6]": {"biological_target": "Fuc(a1-2)[GalNAc(a1-3)]Gal(b1-3)GlcNAc(b1-2)Man(a1-3)[Fuc(a1-2)[GalNAc(a1-3)]Gal(b1-3)GlcNAc(b1-2)Man(a1-6)]Man(b1-4)GlcNAc(b1-4)[Fuc(a1-6)]GlcNAc", "in_short": "as §1"}, "[7]": {"biological_target": "Fuc(a1-3)[Gal(b1-4)]Glc6S", "in_short": "as §1"}, "[8]": {"biological_target": "Fuc(a1-3)[Gal(b1-4)]GlcNAc(b1-2)Man(a1-3)[Fuc(a1-3)[Gal(b1-4)]GlcNAc(b1-2)Man(a1-6)]Man(b1-4)GlcNAc(b1-4)[Fuc(a1-6)]GlcNAc", "in_short": "as §1"}, "[9]": {"biological_target": "Fuc(a1-3)[GalNAc(b1-4)]GlcNAc6S", "in_short": "as §1"}, "[10]": {"biological_target": "Gal(a1-3)Gal(b1-3)GlcNAc(b1-2)Man(a1-3)[Gal(a1-3)Gal(b1-3)GlcNAc(b1-2)Man(a1-6)]Man(b1-4)GlcNAc(b1-4)GlcNAc", "in_short": "as §1"}, "[11]": {"biological_target": "Gal(a1-3)Gal(b1-3)GlcNAc(b1-3)GalNAc", "in_short": "as §1"}, "[12]": {"biological_target": "Gal(a1-3)Gal(b1-4)GlcNAc(b1-6)GalNAc", "in_short": "as §1"}, "[13]": {"biological_target": "Gal(a1-3)Gal(b1-4)[Fuc(a1-3)]GlcNAc(b1-2)Man(a1-3)[Gal(a1-3)Gal(b1-4)[Fuc(a1-3)]GlcNAc(b1-2)Man(a1-6)]Man(b1-4)GlcNAc(b1-4)GlcNAc", "in_short": "as §1"}, "Gal(a1-4)GlcNAc": {"biological_target": "Gal(a1-4)GlcNAc", "in_short": "as §1"}, "Gal(a1-6)Glc": {"biological_target": "Gal(a1-6)Glc", "in_short": "as §1"}, "[14]": {"biological_target": "Gal(b1-3)GalNAc(b1-4)Gal(b1-4)Glc", "in_short": "as §1"}, "[15]": {"biological_target": "Gal(b1-3)GlcNAc(a1-6)Gal(b1-4)GlcNAc", "in_short": "as §1"}, "[16]": {"biological_target": "Gal(b1-3)GlcNAc(b1-3)Gal(b1-3)GlcNAc", "in_short": "as §1"}, "[17]": {"biological_target": "Gal(b1-3)GlcNAc(b1-3)Gal(b1-4)GlcNAc", "in_short": "as §1"}, "[18]": {"biological_target": "Gal(b1-3)GlcNAc(b1-3)Gal(b1-4)[Fuc(a1-3)]GlcNAc(b1-6)[Gal(b1-3)GlcNAc(b1-3)]Gal(b1-4)Glc", "in_short": "as §1"}, "[19]": {"biological_target": "Gal(b1-3)[Fuc(a1-4)]GlcNAc(b1-2)Man", "in_short": "as §1"}, "[20]": {"biological_target": "Gal(b1-3)[Fuc(a1-4)]GlcNAc(b1-3)Gal(b1-4)[Fuc(a1-3)]GlcNAc", "in_short": "as §1"}, "[21]": {"biological_target": "Gal(b1-3)[Neu5Ac(a2-6)]GalNAc", "in_short": "as §1"}, "[22]": {"biological_target": "Gal(b1-4)GlcNAc(b1-2)Man(a1-3)[Gal(b1-4)GlcNAc(b1-2)Man(a1-6)][GlcNAc(b1-4)]Man(b1-4)GlcNAc(b1-4)[Fuc(a1-6)]GlcNAc", "in_short": "as §1"}, "[23]": {"biological_target": "Gal(b1-4)GlcNAc(b1-2)Man(a1-3)[GlcNAc(b1-4)][Gal(b1-4)GlcNAc(b1-2)Man(a1-6)]Man(b1-4)GlcNAc(b1-4)GlcNAc", "in_short": "as §1"}, "[24]": {"biological_target": "Gal(b1-4)GlcNAc(b1-2)Man(a1-3)[Man(a1-6)]Man(b1-4)GlcNAc(b1-4)GlcNAc", "in_short": "as §1"}}, "note": "Shown is part of a subset that was picked to be rich in the strongest signals."}
{"binder": "B1", "values": [{"measurement": "glycan array binding signal (z-score)", "setting": "[1]", "value": -0.161}, {"measurement": "glycan array binding signal (z-score)", "setting": "[2]", "value": -0.07}, {"measurement": "glycan array binding signal (z-score)", "setting": "[3]", "value": -0.274}, {"measurement": "glycan array binding signal (z-score)", "setting": "[4]", "value": -0.462}, {"measurement": "glycan array binding signal (z-score)", "setting": "[5]", "value": 0.225}, {"measurement": "glycan array binding signal (z-score)", "setting": "[6]", "value": -0.204}, {"measurement": "glycan array binding signal (z-score)", "setting": "[7]", "value": 0.568}, {"measurement": "glycan array binding signal (z-score)", "setting": "[8]", "value": 0.093}, {"measurement": "glycan array binding signal (z-score)", "setting": "[9]", "value": -0.498}, {"measurement": "glycan array binding signal (z-score)", "setting": "[10]", "value": 0.169}, {"measurement": "glycan array binding signal (z-score)", "setting": "[11]", "value": -0.594}, {"measurement": "glycan array binding signal (z-score)", "setting": "[12]", "value": 0.248}, {"measurement": "glycan array binding signal (z-score)", "setting": "[13]", "value": -0.206}, {"measurement": "glycan array binding signal (z-score)", "setting": "Gal(a1-4)GlcNAc", "value": 3.41}, {"measurement": "glycan array binding signal (z-score)", "setting": "Gal(a1-6)Glc", "value": 1.7}, {"measurement": "glycan array binding signal (z-score)", "setting": "[14]", "value": 5.3}, {"measurement": "glycan array binding signal (z-score)", "setting": "[15]", "value": 0.409}, {"measurement": "glycan array binding signal (z-score)", "setting": "[16]", "value": -0.713}, {"measurement": "glycan array binding signal (z-score)", "setting": "[17]", "value": -0.502}, {"measurement": "glycan array binding signal (z-score)", "setting": "[18]", "value": -0.061}, {"measurement": "glycan array binding signal (z-score)", "setting": "[19]", "value": -0.37}, {"measurement": "glycan array binding signal (z-score)", "setting": "[20]", "value": -0.87}, {"measurement": "glycan array binding signal (z-score)", "setting": "[21]", "value": 5.48}, {"measurement": "glycan array binding signal (z-score)", "setting": "[22]", "value": -0.745}, {"measurement": "glycan array binding signal (z-score)", "setting": "[23]", "value": -0.291}, {"measurement": "glycan array binding signal (z-score)", "setting": "[24]", "value": 3.23}]}
